Compound activity: PubChem BioAssay, National Center for Advancing Translational Sciences (NCATS)
Shiga inhibitor: blocks Shiga toxin action in Vero cells | Vero cells, Shiga toxin protein synthesis inhibition reporter | inhibition, % at 38.7 µM | 290,000 compounds, 9.2% hits | AID 2315; in the data active = inhibition mostly above about 28%, no sharp cut-off; inactive = mostly below about 43%; note: 0% is about no effect
Giardia FBPA inh: Giardia lamblia aldolase inhibition; purified Giardia FBPA; Potency, µM (doses to about 59.6 µM), for the others: top-dose activity, negative = inhibition, most hits filed as inhibitors; 290,000 compounds, 0.71% hits; note: potency is the fitted concentration of half-maximal effect; % is set by controls: 0 for no effect and ±100 for the full control effect; nearly all actives have a fitted effect of over 55% in size
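Giardia FBPA (40 nM reagent) was preincubated 10 min at RT with compound (up to 57.5 uM final), then substrate plus GAPDH/TPI/NAD/arsenate coupling system with diaphorase/resazurin was added; resorufin fluorescence (525/598 nm) was read after 20 min.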
LmPK inh: inhibitors of Leishmania mexicana pyruvate kinase | Q27686 | purified LmPK, Kinase-Glo ATP luminescence, 1 h | Potency, µM (doses to about 57.5 µM), for inactives: at the highest dose activity change, negative = inhibition, hits mostly inhibitors | 290,000 compounds, 0.37% hits | AID 1721; note: potency is the fitted concentration of half-maximal effect; % is set by controls: 0 for no effect and ±100 for the full control effect
Target sequence (Q27686 whole entry, looked up): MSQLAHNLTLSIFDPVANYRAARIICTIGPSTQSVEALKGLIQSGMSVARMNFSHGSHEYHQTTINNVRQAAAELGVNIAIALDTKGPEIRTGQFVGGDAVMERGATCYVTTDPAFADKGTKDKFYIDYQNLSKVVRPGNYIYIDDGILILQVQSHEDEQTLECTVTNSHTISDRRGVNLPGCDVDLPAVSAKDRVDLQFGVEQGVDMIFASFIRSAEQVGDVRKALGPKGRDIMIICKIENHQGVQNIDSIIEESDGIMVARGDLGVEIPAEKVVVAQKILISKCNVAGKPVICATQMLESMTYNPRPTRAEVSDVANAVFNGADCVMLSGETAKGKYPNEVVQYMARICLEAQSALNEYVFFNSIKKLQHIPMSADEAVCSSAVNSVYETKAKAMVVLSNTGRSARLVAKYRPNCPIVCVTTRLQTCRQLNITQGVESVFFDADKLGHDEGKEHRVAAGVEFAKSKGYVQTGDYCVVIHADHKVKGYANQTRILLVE
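Pyruvate kinase activity monitored as ATP production (luciferase luminescence). Conditions: 0.1 nM enzyme, 0.5 mM PEP, 0.1 mM ADP, 1 h, RT; normalized against uninhibited and no-enzyme wells.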
NS1 inh: influenza NS1 inhibition. Potency, µM (series often up to 46.1 µM), inactives show top-dose activity, positive = more growth. 270,000 compounds, 0.4% hits; calls by dose curve; note: potency is the fitted concentration of half-maximal effect; actives are rising curves; nearly all actives have a fitted effect of over 50% in size
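S. cerevisiae expressing influenza A NS1, grown in glucose, washed, then diluted 1:100 into pH 6.0 -URA galactose medium with 23 nl compound. Growth recovery read as OD600; NS1-free strain serves as control.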
Cycloheximide cs: counter-screen for Shiga toxin inhibitors: cycloheximide protein synthesis inhibition; cell reporter, cycloheximide protein synthesis inhibition counterscreen; max response, %; 300,000 compounds, 12% hits; AID 2314; in the data active = max response mostly above about 13%, no sharp cut-off; inactive = mostly below about 14%; note: read at 38.3 µM for the half of the compounds with a filed dose; 0% is about no effect
The depositor's hits bear a star; ? = inconclusive; nt = not tested or not shown; ! = a repeat was not active; [ ] = another dose, or the depositor's remark. Rows were chosen to be rich in hits. Some 14% of all compounds tested hit in one or more screens of this group. Unless noted, calls come from the whole dose curve; as a rule, active = well fitted curve in the direction sought with a large enough effect; inconclusive = small, poorly fitted or top-dose-only effect, or another doubt; inactive = no such curve, though single readings can be large; an effect the other way counts as inactive or inconclusive.

SMILES | Shiga inhibitor | Giardia FBPA inh | LmPK inh | NS1 inh | Cycloheximide cs
CCC1(CC)Nc2ccccc2C(=O)N1c1ccc(OC)cc1 | 36* | 0% | -27% | -2% | 33*
O=C(CCN1C(=O)S/C(=C\c2ccccc2)C1=O)N1CCCCC1 | 75* | nt | 3% | -3% | 27*
Cc1ccc(N/N=C/c2c(C)c(C#N)c(=O)n(C)c2O)cc1C | 19 | 13µM* | 2% | 4% | 7
CC(C)(C)c1ccc(C(=O)NNC(=O)CCC(=O)Nc2ccccc2)cc1 | 41 | nt | -7% | 14% | 19*
CCOc1ccc(NC(=O)CNC(=O)c2ccco2)cc1 | 16 | 3% | -1% | 2% | 18*
O=C(NCCCN1CCCCCC1)[C@@H](c1ccccc1)C1CCCCC1 | nt | 3% | nt | nt | nt
CCS(=O)(=O)N1Cc2ccccc2CC1C(=O)Nc1ccc(NC(C)=O)cc1 (centres undefined) | 2 | -4% | 12% | 6% | -1
Nn1c(CSc2nc3ccccc3o2)nnc1CSc1nc2ccccc2o1 | -10 | ? | 5% | -40% | -3
O=C(COc1ccccc1)Nc1nccs1 | 53* | -1% | 14µM* | 0% | 30*
Cn1c(-c2ccc3ccccc3n2)[n+](C)c2ccccc21 | 72* | -7% | 5% | 0% | 53*
C[C@H]1c2cccc(O)c2C(O)=C2C(=O)[C@]3(O)C(O)=C(C(N)=O)C(=O)[C@@H](N(C)C)[C@@H]3[C@@H](O)[C@@H]21 | -6 | ? | 4% | -1% | 10*!
CCN1C(=O)[C@H]2[C@H]3[C@H](O)[C@H](O)C/C(=N/O[C@@H]4O[C@@H](COC(C)=O)[C@@H](OC(C)=O)[C@@H](OC(C)=O)[C@H]4OC(C)=O)[C@H]3CC[C@@H]2C1=O | nt | 0%[12.9 µM] | nt | nt | nt
CCC(=O)NC1CCN(C(=S)NC)CC1 | -10 | 1% | -1% | -7% | -4
COc1ccccc1CNC(=O)CSc1nnc2c(n1)[nH]c1ccc(F)cc12 | -7 | -12% | 0% | -12% | 0
Cc1nc(SCc2ccccc2)n[nH]1 | 14 | -10% | -8% | 3% | 13*
Cc1cc(C)nc(N(C#N)CCOc2ccc(Cl)cc2)n1 | 39* | -10% | 2% | -26% | 16*
CCCNC(=O)OC[C@@H]1O[C@H](CCO/N=C(\C)CCN2CCc3nc(-c4ccccc4)c(-c4ccccc4)cc3C2)C=C[C@@H]1Oc1ccc(OC)cc1 | nt | 1%[12.9 µM] | nt | nt | nt
O=C(Nc1ccccn1)c1ccc(=O)[nH]n1 | -7 | -1% | -2% | 4% | 7
Cc1ccc(C(=O)Nc2nc3ccccc3n2CCN2CCCC2)cc1 | 104* | 29% | -7% | 2% | 38*
O=C(C1CC(=O)N(C2CCCCC2)C1)N1CCC2(CC1)OCCO2 (centres undefined) | 32 | -6% | 2% | -3% | 13*
COc1ccc2c(c1)SCC(=O)N2C | 51 | 6% | 1% | 19% | -3
CCNS(=O)(=O)c1ccc(NC(=O)Nc2ccc3c(c2)OCO3)cc1 | 66 | 1% | 1% | -4% | 30*
COc1ccc(NC(=O)CCn2cc(C)c3ccccc32)cc1 | 56* | -4% | -1% | -5% | 48*
O=C(Nc1cccnc1)OC1CCCC1 | 40 | 8% | -12% | nt | 22*
C/C(=N\NC(N)=O)c1c(F)cccc1F | -11 | -2% | 3% | 3% | -2
SMILES | Shiga inhibitor | Giardia FBPA inh | LmPK inh | NS1 inh | Cycloheximide cs
COc1cc(SC)ccc1C(=O)OCC(=O)N1CCCC1 | 50* | -1% | 0% | 1% | 40*
CC(C)c1ccc(NC(=O)c2cc(S(=O)(=O)N3CCCCC3)c[nH]2)cc1 | -7 | -14% | -1% | -3% | 2
O=C(N1CCCC1)C12CC3CC(CC(Cl)(C3)C1)C2 | 24 | 5% | -3% | -4% | 5
CSCC[C@@H](N)P(C)(=O)O | nt | nt | nt | 1% | nt
Cc1noc(NS(=O)(=O)c2ccc(NC(=O)Cc3ccc([N+](=O)[O-])cc3)cc2)c1C | -20 | nt | -1% | 10% | -2
O=C(N/N=C/c1c[nH]c2ccccc12)C1COc2ccccc2O1 (centres undefined) | -9 | 0% | 0% | -6% | -4
O=C(COC(=O)c1ccc(O)cc1)Nc1ccccc1 | 13 | -1% | 7% | -3% | 13
Cn1cccc1C1Nc2ccccc2NC2=C1C(=O)CC(C)(C)C2 (centres undefined) | 64 | ? | 5% | -2% | 31*
CCOc1ccc(C(C(=O)NC2CCCC2)N(CCCO)C(=O)c2ccc(-c3ccccc3)[nH]2)cc1 (centres undefined) | 60* | -9% | 1% | nt | 12
CCc1nnc(N/N=C/c2cc(Br)c(O)cc2O)n1N | 24* | ? | -4% | -74% | 13*
CSc1ccccc1C(=O)N1CCCC(CCC(=O)NCc2ccc(F)c(F)c2)C1 (centres undefined) | 2 | -2% | 0% | -22% | 7
CN1C(=O)/C(=C/c2cccc(Cl)c2)Sc2ccc(C(=O)N3CCCC3)cc21 | -1 | nt | 0% | -40% | 0
CO[C@H]1COC(=O)C/C=C\[C@H](C)[C@@H](OC)COC(=O)[C@H](C)COC(=O)C/C=C\[C@@H]1C | nt | 3%[12.9 µM] | nt | nt | nt
O=C(Nc1ccc(-n2cnnn2)cc1)C(c1ccccc1)c1ccccc1 | 11 | 0% | 3% | nt | -2
Cc1ccc(NC(=O)/C(Cl)=C\c2ccccc2)cc1 | 6 | 0% | 5% | -93% | 6
CNC(=O)CSc1nnc(NC(=O)C2CC(=O)N(c3ccccc3OC)C2)s1 (centres undefined) | -2 | nt | -2% | 3% | -3
Cc1cccc(Nc2nc(N)c([N+](=O)[O-])c(N3CCC(C)CC3)n2)c1 | -3 | 2% | 1% | 9% | -5
O=c1c(-c2ccc(Cl)cc2)c[nH]n1-c1ccccc1 | 78* | -19% | -3% | -5% | 25*
COc1cccc(C(=O)Nc2cccc(NC(=O)c3ccccc3Cl)c2)c1 | 23 | 1% | -2% | -13% | 13
COc1ccc(CN2C(=NC(=O)C3CCCO3)SC3CS(=O)(=O)CC32)cc1OC (centres undefined) | -7 | nt | 2% | -5% | -7
COc1ccc(/C=N/NC(=S)SC)cc1OC | 22 | 2% | -1% | nt | 18*
N#Cc1ccsc1NC(=O)c1ccc(Cl)c([N+](=O)[O-])c1 | 99* | 1% | -8% | -66% | 51*
COc1cc(C2c3cc4c(cc3C(OC3OC5COC(C)O[C@@H]5C(O)C3O)C3COC(=O)C23)OCO4)cc(OC)c1O (some centres undefined) | nt | 2% | nt | nt | nt
Nc1c(-c2cccs2)cnc2c(-c3ccc(F)cc3)cnn12 | 118* | 2% | 1% | 1% | 43*
Oc1ccc(Br)cc1C=Nc1cccn2cc(-c3ccccc3)nc12 | 81* | ? | ? | nt | 35*
SMILES | Shiga inhibitor | Giardia FBPA inh | LmPK inh | NS1 inh | Cycloheximide cs
OC(COc1ccc(OCc2ccccc2)cc1)CN1CCCCC1 (centres undefined) | 74* | -5% | 3% | -6% | 31*
Nc1nonc1-n1nnc(C(=O)N/N=C/c2ccc(OCc3ccccc3)cc2)c1CN1CCCCC1 | -3 | -14% | -1% | -39% | 12
Cc1cc(C(=O)OCC(=O)NC2CCCCC2)c(C)o1 | -15 | 3% | 5% | -5% | -2
CCC(C)NC(=O)COc1ccc(OCc2ccccc2)cc1 (centres undefined) | -8 | 9% | 1% | nt | 12*
COC(=O)c1ccc(NC(=O)c2ccccc2SC)cc1 | 46* | -10% | 9% | -43% | 27*
COc1ccccc1N(CC(=O)NCCSCc1cccc(C)c1)S(=O)(=O)c1ccccc1 | -24 | nt | -1% | 24% | 5
O=c1c(-c2ccccc2)nc2cnc(Oc3cccc(Cl)c3)nc2n1C1CC1 | nt | -1% | nt | nt | nt
